In PubChem BioAssay AID1159580 (chemical genetic matrix, 2015):
Where “and” joins values, the source holds several entries; their conditions need not be identical. Equal values may be shown once. In all, about 5,500 compounds went through this assay and about 2,000 (36%) were called active. Not shown: some 18% with an inconclusive outcome. Cut-off read from the data, not from the text of the source: active = normalized growth mostly below about 0.91 (no sharp cut-off); inconclusive = no clear call, values can overlap the other calls; inactive = mostly above about 0.92. This is one part of the list.

Test: chemical genetic growth profiling, strain panel (AID 1159580);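 note: tested at 20 µM; growth read once vehicle control cultures reached saturation at 30 °C; 1 = growth at the plate median or of vehicle wells; lower values mean less growth of the strain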
Details: S. cerevisiae deletion strains, growth OD

Measured: normalized growth

Cc1nnc(NS(=O)(=O)c2ccc(N)cc2)s1
inactive: locus YAL021C, strain ccr4, active compounds read low 0.982 | locus YAL026C, strain drs2, active compounds read low 1.01 | locus YAL030W, strain snc1, active compounds read low 0.986 | locus YBL061C, strain skt5, active compounds read low 0.989 | locus YBR009C, strain hhf1, active compounds read low 1.01 | locus YBR021W, strain FUR4, active compounds read low 1.02 | locus YBR023C, strain chs3, active compounds read low 1.02 | locus YBR171W, strain sec66, active compounds read low 1 | locus YBR229C, strain ROT2, active compounds read low 1 | locus YBR231C, strain swc5, active compounds read low 0.99 | locus YBR279W, strain paf1, active compounds read low 1 | locus YCL011C, strain gbp2, active compounds read low 1.02 | locus YCL016C, strain dcc1, active compounds read low 1 | locus YCL029C, strain bik1, active compounds read low 0.992 | locus YCL061C, strain MRC1, active compounds read low 1.01 | locus YCL069W, strain vba3, active compounds read low 0.997 | locus YCR088W, strain abp1, active compounds read low 1 | locus YDL005C, strain med2, active compounds read low 1.02 | locus YDL035C, strain GPR1, active compounds read low 1.02 | locus YDL040C, strain nat1, active compounds read low 1.01 | locus YDL074C, strain BRE1, active compounds read low 1.05 | locus YDL101C, strain DUN1, active compounds read low 1 | locus YDL134C, strain PPH21, active compounds read low 1.02 | locus YDL185W, strain tfp1, active compounds read low 1 | locus YDL192W, strain arf1, active compounds read low 1.01 | locus YDR001C, strain nth1, active compounds read low 1.01 | locus YDR069C, strain doa4, active compounds read low 0.992 | locus YDR101C, strain arx1, active compounds read low 0.995 | locus YDR137W, strain rgp1, active compounds read low 1.01 | locus YDR159W, strain sac3, active compounds read low 0.979 | locus YDR162C, strain NBP2, active compounds read low 1.03 | locus YDR195W, strain ref2 0.947 | locus YDR297W, strain sur2, active compounds read low 1 | locus YDR318W, strain mcm21, active compounds read low 1.02 | locus YDR334W, strain swr1, active compounds read low 0.987 | locus YDR335W, strain msn5, active compounds read low 0.999 | locus YDR388W, active compounds read low 0.993 | locus YDR392W, strain spt3, active compounds read low 1.04 | locus YDR502C, strain sam2, active compounds read low 1.02 | locus YEL003W, strain gim4, active compounds read low 1 | locus YEL037C, strain rad23, active compounds read low 0.972 | locus YEL061C, strain CIN8 (second series), active compounds read low 1.01 | locus YEL061C, strain CIN8, active compounds read low 1.01 | locus YER015W, strain faa2, active compounds read low 1 | locus YER016W, strain bim1, active compounds read low 0.994 | locus YER110C, active compounds read low 0.984 | locus YER111C, strain swi4, active compounds read low 0.999 | locus YER155C, strain BEM2 (second series), active compounds read low 0.99 | locus YER155C, strain BEM2, active compounds read low 1 | locus YER167W, strain BCK2, active compounds read low 1.01 | locus YFR010W, strain ubp6, active compounds read low 1 | locus YGL078C, strain dbp3, active compounds read low 1 | locus YGL086W, strain mad1, active compounds read low 1 | locus YGL167C, strain pmr1, active compounds read low 1 | locus YGL173C, strain kem1, active compounds read low 0.985 | locus YGL227W, strain vid30, active compounds read low 1.01 | locus YGL240W, strain doc1, active compounds read low 1.02 | locus YGL248W, strain PDE1, active compounds read low 1 | locus YGL253W, strain hxk2, active compounds read low 1.01 | locus YGR135W, strain pre9, active compounds read low 1 | locus YGR252W, strain gcn5, active compounds read low 1.13 | locus YHR013C, strain ard1, active compounds read low 0.998 | locus YHR027C, strain rpn1, active compounds read low 1 | locus YHR030C, strain SLT2, active compounds read low 1.01 and 0.969 | locus YHR079C, strain IRE1 (second series), active compounds read low 0.96 | locus YHR079C, strain IRE1, active compounds read low 0.971 | locus YHR094C, strain hxt1, active compounds read low 0.981 | locus YHR129C, strain ARP1, active compounds read low 1 | locus YHR142W, strain chs7, active compounds read low 1.02 | locus YHR200W, strain rpn10, active compounds read low 1.01 | locus YIL066C, strain RNR3, active compounds read low 0.992 | locus YIL073C, strain SPO22, active compounds read low 1.06 | locus YIL125W, strain kgd1, active compounds read low 1.01 | locus YIR030C, strain dcg1, active compounds read low 0.991 | locus YJL092W, strain hpr5, active compounds read low 1 | locus YJL095W, strain BCK1 (second series), active compounds read low 0.988 | locus YJL095W, strain BCK1, active compounds read low 1.02 and 0.974 | locus YJL115W, strain asf1, active compounds read low 1.01 | locus YJL129C, strain trk1, active compounds read low 0.997 | locus YJL134W, strain LCB3, active compounds read low 1.01 | locus YJL154C, strain vps35, active compounds read low 1.01 | locus YJL164C, strain tpk1, active compounds read low 1.01 | locus YJL166W, strain qcr8, active compounds read low 1 | locus YJL168C, strain set2, active compounds read low 0.988 | locus YJL187C, strain SWE1 (second series), active compounds read low 1.01 | locus YJL187C, strain SWE1, active compounds read low 1 | locus YJR043C, strain POL32, active compounds read low 1.03 | locus YJR066W, strain TOR1, active compounds read low 0.925 | locus YJR075W, strain HOC1, active compounds read low 1.01
